Results taken from the supplement of paper PMC11732987, “Enantioselective OTUD7B fragment discovery through chemoproteomics screening and high-throughput optimisation” (Communications Chemistry, 2025).
Values without a mark were called inactive.

Experiments:
Test in all cases: log2 ratio of Biotin-Ahx-Ub-VS probe labelling (fragment/DMSO); higher = less target engagement (more negative = stronger competition), active = hit call of the paper (q ≤ 0.05, log2 ratio ≤ -1)
Conditions in all cases: compound concentration: 200 uM; treatment time: 3 h
USP19 = biological target: T1, USP19 (UniProt O94966)
T1 sequence (whole entry): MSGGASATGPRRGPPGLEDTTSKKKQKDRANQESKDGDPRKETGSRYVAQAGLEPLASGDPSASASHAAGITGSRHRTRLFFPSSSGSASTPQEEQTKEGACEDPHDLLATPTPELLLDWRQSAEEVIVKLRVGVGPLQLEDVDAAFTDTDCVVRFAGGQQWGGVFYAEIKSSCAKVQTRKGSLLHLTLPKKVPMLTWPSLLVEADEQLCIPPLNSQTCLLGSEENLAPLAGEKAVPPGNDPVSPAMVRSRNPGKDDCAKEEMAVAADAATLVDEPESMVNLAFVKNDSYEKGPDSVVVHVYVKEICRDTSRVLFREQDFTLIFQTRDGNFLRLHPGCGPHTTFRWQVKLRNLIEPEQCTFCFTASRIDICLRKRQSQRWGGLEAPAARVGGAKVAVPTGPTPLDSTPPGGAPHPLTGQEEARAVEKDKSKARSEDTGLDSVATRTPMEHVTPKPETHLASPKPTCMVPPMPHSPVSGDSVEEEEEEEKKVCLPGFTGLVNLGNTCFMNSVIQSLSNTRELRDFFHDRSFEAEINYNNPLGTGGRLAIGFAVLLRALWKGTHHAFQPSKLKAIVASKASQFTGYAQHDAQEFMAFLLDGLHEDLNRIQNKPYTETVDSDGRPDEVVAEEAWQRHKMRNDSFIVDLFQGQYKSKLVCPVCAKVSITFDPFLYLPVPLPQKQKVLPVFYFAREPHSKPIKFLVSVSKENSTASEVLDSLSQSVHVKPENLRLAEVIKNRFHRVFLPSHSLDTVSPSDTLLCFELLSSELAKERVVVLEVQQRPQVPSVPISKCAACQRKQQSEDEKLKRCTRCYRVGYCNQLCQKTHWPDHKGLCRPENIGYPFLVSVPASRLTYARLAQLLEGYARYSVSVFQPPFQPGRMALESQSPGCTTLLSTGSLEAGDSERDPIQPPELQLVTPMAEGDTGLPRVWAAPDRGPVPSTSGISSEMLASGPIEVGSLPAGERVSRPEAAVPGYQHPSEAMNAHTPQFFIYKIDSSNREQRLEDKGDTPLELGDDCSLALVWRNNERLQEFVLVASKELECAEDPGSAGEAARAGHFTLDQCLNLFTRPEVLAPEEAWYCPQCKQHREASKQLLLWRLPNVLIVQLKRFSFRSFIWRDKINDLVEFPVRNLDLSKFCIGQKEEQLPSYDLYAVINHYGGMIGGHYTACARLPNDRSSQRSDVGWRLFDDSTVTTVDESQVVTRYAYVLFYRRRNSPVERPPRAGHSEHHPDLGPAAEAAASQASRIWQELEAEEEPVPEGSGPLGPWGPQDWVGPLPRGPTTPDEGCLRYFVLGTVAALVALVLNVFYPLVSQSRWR
Outline: (§1)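 Labelled DUBs from HEK293T lysate were NeutrAvidin-enriched, digested with LysC and trypsin, and run by diaPASEF LC-MS/MS. Before that, each 495 µg sample in Tris/CHAPS/IGEPAL buffer with protease inhibitors was treated in triplicate with fragment at 200 µM or vehicle for 3 h, then with Biotin-Ahx-Ub-VS at 0.5 µM final for 1 h. Values are average log2 ratios of fragment over vehicle by unpaired t-test, based on global-median-normalised Spectronaut label-free quantities from proteins with ≥2 unique peptides.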

USP24 = USP24 (UniProt Q9UPU5)
USP24, sequence (Q9UPU5 whole entry): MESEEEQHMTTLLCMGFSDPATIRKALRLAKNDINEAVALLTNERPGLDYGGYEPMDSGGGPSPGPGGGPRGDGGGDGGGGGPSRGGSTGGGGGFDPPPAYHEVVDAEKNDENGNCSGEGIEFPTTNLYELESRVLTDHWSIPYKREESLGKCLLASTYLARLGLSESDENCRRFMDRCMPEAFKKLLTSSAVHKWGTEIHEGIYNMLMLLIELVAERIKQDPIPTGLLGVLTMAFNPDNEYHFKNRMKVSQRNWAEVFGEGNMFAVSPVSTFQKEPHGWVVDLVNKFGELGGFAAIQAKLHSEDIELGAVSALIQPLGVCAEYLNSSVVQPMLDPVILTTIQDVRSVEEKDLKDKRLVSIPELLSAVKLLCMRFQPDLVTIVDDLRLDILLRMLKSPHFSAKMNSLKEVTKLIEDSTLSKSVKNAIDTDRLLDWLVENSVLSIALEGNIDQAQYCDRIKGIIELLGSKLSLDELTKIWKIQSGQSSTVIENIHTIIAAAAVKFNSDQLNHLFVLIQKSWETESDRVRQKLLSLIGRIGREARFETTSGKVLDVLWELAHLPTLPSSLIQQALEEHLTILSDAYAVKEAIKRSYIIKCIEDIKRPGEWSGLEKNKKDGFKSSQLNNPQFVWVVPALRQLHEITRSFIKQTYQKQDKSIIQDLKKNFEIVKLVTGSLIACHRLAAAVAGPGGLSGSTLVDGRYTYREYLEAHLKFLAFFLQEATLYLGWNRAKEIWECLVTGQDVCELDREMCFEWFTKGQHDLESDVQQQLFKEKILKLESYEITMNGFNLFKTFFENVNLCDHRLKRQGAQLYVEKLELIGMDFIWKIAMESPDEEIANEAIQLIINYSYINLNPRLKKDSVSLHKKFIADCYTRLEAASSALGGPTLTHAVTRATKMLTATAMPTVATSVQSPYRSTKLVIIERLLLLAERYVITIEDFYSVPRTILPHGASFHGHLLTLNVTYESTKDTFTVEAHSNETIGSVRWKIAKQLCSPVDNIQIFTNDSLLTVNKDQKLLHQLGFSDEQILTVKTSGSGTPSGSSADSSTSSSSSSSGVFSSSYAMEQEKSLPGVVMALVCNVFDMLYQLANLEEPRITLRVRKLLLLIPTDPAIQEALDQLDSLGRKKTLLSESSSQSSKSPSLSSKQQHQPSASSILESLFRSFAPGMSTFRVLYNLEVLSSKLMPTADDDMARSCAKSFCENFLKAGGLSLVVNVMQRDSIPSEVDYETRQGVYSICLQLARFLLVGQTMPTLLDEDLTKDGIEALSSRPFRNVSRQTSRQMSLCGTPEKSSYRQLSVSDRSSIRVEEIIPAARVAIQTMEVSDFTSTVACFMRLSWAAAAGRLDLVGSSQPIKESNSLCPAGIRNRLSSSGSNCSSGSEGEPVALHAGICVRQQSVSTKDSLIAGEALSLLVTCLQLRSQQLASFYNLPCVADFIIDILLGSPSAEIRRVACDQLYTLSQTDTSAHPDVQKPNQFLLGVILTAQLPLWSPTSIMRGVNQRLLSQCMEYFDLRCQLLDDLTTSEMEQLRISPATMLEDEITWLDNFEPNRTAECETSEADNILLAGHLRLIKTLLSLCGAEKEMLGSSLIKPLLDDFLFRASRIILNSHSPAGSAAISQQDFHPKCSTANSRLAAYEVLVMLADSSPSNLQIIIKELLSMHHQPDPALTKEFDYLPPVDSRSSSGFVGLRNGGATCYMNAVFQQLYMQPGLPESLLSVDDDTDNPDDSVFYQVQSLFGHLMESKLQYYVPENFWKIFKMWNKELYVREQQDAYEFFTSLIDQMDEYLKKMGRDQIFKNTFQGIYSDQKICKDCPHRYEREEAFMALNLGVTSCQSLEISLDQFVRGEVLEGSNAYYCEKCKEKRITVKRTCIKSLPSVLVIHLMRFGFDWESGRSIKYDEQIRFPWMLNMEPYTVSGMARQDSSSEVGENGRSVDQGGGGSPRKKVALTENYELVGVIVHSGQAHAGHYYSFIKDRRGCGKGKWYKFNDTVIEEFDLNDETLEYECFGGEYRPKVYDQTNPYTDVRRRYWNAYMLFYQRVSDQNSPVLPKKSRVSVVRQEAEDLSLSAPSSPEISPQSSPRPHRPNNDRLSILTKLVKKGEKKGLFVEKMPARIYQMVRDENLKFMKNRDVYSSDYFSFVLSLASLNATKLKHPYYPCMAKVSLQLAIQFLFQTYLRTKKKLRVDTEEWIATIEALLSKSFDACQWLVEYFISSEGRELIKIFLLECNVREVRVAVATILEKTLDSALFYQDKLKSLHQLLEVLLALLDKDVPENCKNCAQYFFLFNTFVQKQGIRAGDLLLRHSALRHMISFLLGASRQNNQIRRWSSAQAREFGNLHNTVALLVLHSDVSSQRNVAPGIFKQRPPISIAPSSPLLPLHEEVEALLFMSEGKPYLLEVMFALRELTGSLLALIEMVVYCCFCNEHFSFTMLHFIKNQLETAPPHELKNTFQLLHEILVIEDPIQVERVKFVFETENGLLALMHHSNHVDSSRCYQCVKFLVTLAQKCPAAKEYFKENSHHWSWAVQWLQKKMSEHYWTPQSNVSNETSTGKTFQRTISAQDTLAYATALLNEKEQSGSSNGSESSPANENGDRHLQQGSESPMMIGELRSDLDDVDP
Outline: as §1

USP25 = biological target: T2, USP25 (UniProt Q9UHP3)
T2 sequence (whole entry): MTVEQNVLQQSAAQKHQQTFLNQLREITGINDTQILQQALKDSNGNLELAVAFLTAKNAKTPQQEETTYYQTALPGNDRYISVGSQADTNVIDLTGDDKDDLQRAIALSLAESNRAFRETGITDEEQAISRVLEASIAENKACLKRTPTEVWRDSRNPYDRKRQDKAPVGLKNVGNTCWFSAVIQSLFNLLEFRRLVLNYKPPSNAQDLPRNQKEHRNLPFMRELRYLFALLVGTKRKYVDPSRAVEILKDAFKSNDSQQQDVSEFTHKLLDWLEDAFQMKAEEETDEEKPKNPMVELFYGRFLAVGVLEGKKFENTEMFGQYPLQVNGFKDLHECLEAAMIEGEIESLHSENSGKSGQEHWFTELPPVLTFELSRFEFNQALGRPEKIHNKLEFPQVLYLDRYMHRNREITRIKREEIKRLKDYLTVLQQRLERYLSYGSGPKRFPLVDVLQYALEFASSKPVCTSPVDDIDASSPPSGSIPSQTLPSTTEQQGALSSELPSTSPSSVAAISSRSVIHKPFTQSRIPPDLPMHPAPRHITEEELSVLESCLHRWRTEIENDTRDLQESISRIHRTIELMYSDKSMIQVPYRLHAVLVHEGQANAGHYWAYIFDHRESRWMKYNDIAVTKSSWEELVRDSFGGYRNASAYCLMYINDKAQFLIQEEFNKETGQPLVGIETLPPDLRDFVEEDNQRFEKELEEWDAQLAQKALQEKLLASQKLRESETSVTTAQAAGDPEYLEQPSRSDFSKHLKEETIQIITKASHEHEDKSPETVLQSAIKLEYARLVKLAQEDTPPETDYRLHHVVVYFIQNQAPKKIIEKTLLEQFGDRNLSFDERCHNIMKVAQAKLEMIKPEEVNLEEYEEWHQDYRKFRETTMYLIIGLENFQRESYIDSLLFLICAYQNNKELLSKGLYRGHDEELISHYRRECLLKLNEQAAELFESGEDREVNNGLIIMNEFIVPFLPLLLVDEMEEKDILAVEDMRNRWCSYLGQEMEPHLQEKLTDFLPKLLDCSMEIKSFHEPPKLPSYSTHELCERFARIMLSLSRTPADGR
Outline: as §1

USP28 = biological target: T3, USP28 (UniProt Q96RU2)
T3 sequence (whole entry): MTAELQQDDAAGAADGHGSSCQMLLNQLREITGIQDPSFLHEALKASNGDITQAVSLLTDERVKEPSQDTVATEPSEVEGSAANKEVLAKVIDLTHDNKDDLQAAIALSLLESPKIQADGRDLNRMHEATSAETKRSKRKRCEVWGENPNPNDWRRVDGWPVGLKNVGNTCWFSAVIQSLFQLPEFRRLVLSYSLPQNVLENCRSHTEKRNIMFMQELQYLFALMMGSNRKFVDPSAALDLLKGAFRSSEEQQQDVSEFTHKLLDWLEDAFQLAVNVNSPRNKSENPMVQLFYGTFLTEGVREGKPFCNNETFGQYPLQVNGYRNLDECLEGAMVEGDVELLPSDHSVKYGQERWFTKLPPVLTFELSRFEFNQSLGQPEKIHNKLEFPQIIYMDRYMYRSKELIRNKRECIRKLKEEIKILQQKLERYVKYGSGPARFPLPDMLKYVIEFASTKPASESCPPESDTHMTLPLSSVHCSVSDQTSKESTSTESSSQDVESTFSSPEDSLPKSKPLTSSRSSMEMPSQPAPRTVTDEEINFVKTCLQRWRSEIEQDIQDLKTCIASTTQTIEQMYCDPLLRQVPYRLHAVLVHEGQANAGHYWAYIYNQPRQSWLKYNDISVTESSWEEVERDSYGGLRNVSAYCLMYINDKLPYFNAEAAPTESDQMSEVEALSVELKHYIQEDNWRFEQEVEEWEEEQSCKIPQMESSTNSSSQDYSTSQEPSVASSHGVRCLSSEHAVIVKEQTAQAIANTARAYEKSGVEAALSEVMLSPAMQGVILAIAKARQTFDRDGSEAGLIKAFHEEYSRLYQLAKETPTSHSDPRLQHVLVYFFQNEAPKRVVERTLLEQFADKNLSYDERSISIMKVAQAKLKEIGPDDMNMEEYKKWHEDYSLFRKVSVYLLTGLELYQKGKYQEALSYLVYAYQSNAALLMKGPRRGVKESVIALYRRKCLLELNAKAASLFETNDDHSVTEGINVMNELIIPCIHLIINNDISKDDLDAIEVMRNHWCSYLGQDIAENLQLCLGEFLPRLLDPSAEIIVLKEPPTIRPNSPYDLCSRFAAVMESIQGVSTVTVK
Outline: as §1

Cc1ccc(C)c(NC(=O)CCl)c1
log2 ratio of Biotin-Ahx-Ub-VS probe labelling (USP19): -0.203
log2 ratio of Biotin-Ahx-Ub-VS probe labelling (USP24): -0.729
log2 ratio of Biotin-Ahx-Ub-VS probe labelling (USP25): -1.41 (active)
log2 ratio of Biotin-Ahx-Ub-VS probe labelling (USP28): -1.56 (active)
